From PubChem BioAssay AID504329 (Southern Research Specialized Biocontainment Screening …, 2011)
The campaign covered roughly 340,000 compounds. About 1,000 (0.29%) were called active. No stated cut-off is given here; in the data, inconclusive means inhibition above about 27% without an active follow-up result; inactive means below that. These entries were drawn from the full list. Potency and affinity values are given separately.

assay: H1N1 influenza NS1A inhibitors, functional cell based assay (AID 504329); conditions: percent inhibition, at 12.5 µM, hits give high values

Compound	inhibition
CC(=O)c1ccccc1OCC(O)CN1CCN(c2ccccn2)CC1 (configuration not stated)	-18.6% (inactive)
CCOc1ccccc1N(CC(=O)Nc1ccccc1C(=O)N1CCOCC1)S(C)(=O)=O	-12.1% (inactive)
COC(=O)c1ccccc1NC(=O)Nc1cccnc1	-5.77% (inactive)
CCOP(=O)(OCC)C(NC(=O)Nc1ccc(Cl)cc1)C(N)=O (configuration not stated)	-4.5% (inactive)
COc1cccc2cc(C(=O)NCC3CCCO3)c(=O)oc12 (configuration not stated)	6.96% (inactive)
COc1ccc(/C(O)=C2\C(=O)C(=O)N(CCN3CCOCC3)C2c2ccccc2OC)cc1 (configuration not stated)	-5.93% (inactive)
CCc1cccc(NC(=O)CSCc2cc(=O)[nH][nH]2)c1	4.49% (inactive)
Cc1cnc(-n2c(=S)[nH]c3ccccc3c2=O)s1	-7.74% (inactive)
O=C(NCc1cc(C(F)(F)F)ccc1F)C1CCC(=O)N(C2CC2)C1 (configuration not stated)	-6.88% (inactive)
Nc1ccc(N2CCN(c3ccc(F)cc3)CC2)cc1	-1.58% (inactive)
CCN1CCN(c2ccc(N)cc2)CC1	11.3% (inactive)
N#Cc1ccc(C(=O)Nc2cc(C3CC3)nn2-c2ccccc2)cc1	-9.27% (inactive)
CC[n+]1c(C)sc2c3ccsc3ccc21	2.89% (inactive)
Cn1c(SCC(=O)Nc2ccc(C(N)=O)cc2)nc2c(c1=O)SCC2	-1.68% (inactive)
Oc1ccccc1N=N/C(=N/Nc1ccccc1O)c1ccccc1	-1.57% (inactive)
Oc1ccccc1N=Nc1ccccc1O	21.9% (inactive)
CC(=O)NC1C(Oc2ccccc2C)OC2COC(c3ccco3)OC2C1O (configuration not stated)	-4.4% (inactive)
Cc1ccn(CC(=O)N2CCCC(C(=O)c3cccc4ccccc34)C2)n1 (configuration not stated)	1.06% (inactive)
Cc1ccc(N2CC(C(=O)N3CCC(C(=O)NCCCOC(C)C)CC3)CC2=O)cc1 (configuration not stated)	-11.9% (inactive)
COc1ccc(OCC(=O)N/N=C/c2cccc3cccnc23)cc1	27.8% (inactive)
COc1cccc(/C=N/NC(=O)COc2cccc3cccnc23)c1O	-3.74% (inactive)
Cc1ccccc1OCC(=O)N/N=C/c1cccc2cccnc12	11.7% (inactive)
O=C(COc1ccc(F)cc1)N/N=C/c1cccc2cccnc12	-1.12% (inactive)

Compound	inhibition
Cc1ccc(C(F)(F)F)cc1NC(N)=S	5.01% (inactive)
COc1ccc(/C=N/Nc2nncn2N)cc1Br	9.22% (inactive)
Nn1cnnc1N/N=C/c1ccc(Cl)cc1Cl	-12.4% (inactive)
Cc1ccc(N(C)S(=O)(=O)c2ccc3[nH]cc(C(=O)NCCCN4CCOCC4)c(=O)c3c2)cc1C	4.79% (inactive)
Cc1cc(=O)[nH]c(N/N=C/c2ccccc2C(F)(F)F)n1	-5.35% (inactive)
Nc1ccc(N=Nc2ccccc2)c(N)n1	18% (inactive)
Nc1ccc(N=Nc2ccccc2)c2ccccc12	-3.26% (inactive)
COCCn1c(CN2CC(C)CC(C)C2)nc2c1c(=O)n(C)c(=O)n2C (configuration not stated)	3.18% (inactive)
CN(C)c1ccc(/C=C/c2nc3ccccc3s2)cc1	-0.93% (inactive)
CC[n+]1c(/C=C/N(C)c2ccccc2)sc2ccc(Cl)cc21	0.72% (inactive)
CN(C)c1ccc(/C=C/c2cc[n+](C)cc2)cc1	7.63% (inactive)
CC[n+]1c(/C=C/C=C/N(C(C)=O)c2ccccc2)sc2ccccc21	25.6% (inactive)
CCOc1nc(SCCOc2ccccc2)nc(N(C)C)n1	21.4% (inactive)
COc1ccc(NS(=O)(=O)c2cccc(C(=O)N/N=C(\C)c3ccncc3)c2)cc1	-5.23% (inactive)
Cc1ccc2cccnc2c1N	-4.2% (inactive)
O=S1(=O)NC(=NCCc2ccccn2)c2ccccc21	-4.92% (inactive)
O=Cc1ccc2ccc3cccnc3c2n1	9.05% (inactive)
Clc1cc2cccnc2c2ccccc12	-7.93% (inactive)
Oc1c(Cl)cc(Cl)c2cccnc12	-14.4% (inactive)
Cc1ccc2ccc3ccc(C)nc3c2n1	-7.29% (inactive)
Clc1ccc2ccc3cccnc3c2n1	-25.7% (inactive)
c1cnc2c(c1)ccc1ncccc12	-2.85% (inactive)
CCc1cc(C(=O)N2CCCC(N3CCN(c4cccc(C(F)(F)F)c4)CC3)C2)n(C)n1 (configuration not stated)	-0.25% (inactive)

Compound	inhibition
CCO/C=C/C(O)(CNC(=O)COc1ccccc1F)C(F)(F)F (configuration not stated)	-0.96% (inactive)
Cc1ccc(S(=O)(=O)N2CCN(S(=O)(=O)N3CCC(C)CC3)CC2)cc1C	2.71% (inactive)
CC(=O)Nc1nnc(SCC(=O)N2CCc3ccccc32)s1	-6.4% (inactive)
O=C(NNc1ccc(-c2csnn2)cc1)c1ccccc1C(F)(F)F	-23.8% (inactive)
CC1=C(C(=O)Nc2cc(C(=O)N3CCN(c4cccc(C)c4C)CC3)ccc2C)SCCO1	8.75% (inactive)
O=C(NC1=C(Nc2ccc(F)cc2)C(=O)c2ccccc2C1=O)c1ccc(Cl)cc1	-4.19% (inactive)
Cc1cccc(NC2=C(NC(=O)c3ccccc3)C(=O)c3ccccc3C2=O)c1	28.6% (inactive)
CN(C1=C(NC(=O)c2ccccc2)C(=O)c2ccccc2C1=O)C1CCS(=O)(=O)C1 (configuration not stated)	4.18% (inactive)
O=C(NC1=C(Nc2ccc(Cl)cc2)C(=O)c2ccccc2C1=O)c1ccccc1	12.2% (inactive)
COc1ccc(NC(=O)CN2CCN(CC(=O)Nc3ccccc3Cl)CC2)cc1Cl	3.53% (inactive)
COc1cccc(CC(CC(=O)O)C(=O)Nc2cc(C)ccc2C)c1 (configuration not stated)	2.74% (inactive)
CN1C(=O)/C(=C2\SC(=S)N(NC(=O)c3cccnc3)C2=O)c2ccccc21	6.82% (inactive)
O=C(CNC(=O)c1ccco1)N/N=C/c1c[nH]c2ccccc12	-1% (inactive)
COC(=O)C(=NNc1c(C)n(C)n(-c2ccccc2)c1=O)C(=O)OC	-4.26% (inactive)
Cc1c(NC(C)C)c(=O)n(-c2ccccc2)n1C	-3.1% (inactive)
Cc1c(NN=C(C#N)C#N)c(=O)n(-c2ccccc2)n1C	-11.5% (inactive)
C=CCSC(=S)Nc1c(C)n(C)n(-c2ccccc2)c1=O	-2.87% (inactive)
Cc1c(NP(=O)(c2ccc(Br)cc2)c2ccc(Br)cc2)c(=O)n(-c2ccccc2)n1C	-4.88% (inactive)
Cc1c(C=C2C(=O)NC(=O)NC2=O)c(=O)n(-c2ccccc2)n1C	-5.56% (inactive)
CCS(=O)(=O)Nc1c(C)n(C)n(-c2ccccc2)c1=O	-2.8% (inactive)
Cc1c(NS(=O)(=O)c2ccc(Br)cc2)c(=O)n(-c2ccccc2)n1C	-8.19% (inactive)
